For nine compounds, growth results are on record in PubChem BioAssay (NCI).

Some test systems named below: SR leukemia; RPMI-8226 leukemia; OVCAR-8 ovarian; OVCAR-5 ovarian; OVCAR-4 ovarian; SK-OV-3 ovarian; IGROV1 ovarian; OVCAR-3 ovarian; HS 578T breast; NCI/ADR-RES ovarian; T-47D breast; BT-549 breast; MDA-MB-435 melanoma; SW-620 colon; MCF7 breast; HCT-116 colon; KM12 colon; HCC-2998 colon.
Common to all, as to experiment: NCI-60 one-dose screen, 48 h (100 = growth as untreated, 0 = no growth, -100 = all killed)
Holding throughout (details): 10 µM

The structures appear in SMILES notation. Compounds without any hit were thinned out: in the full panel of roughly 83,000, 20% have a hit.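 The test compound was applied at a single concentration to cells in 96-well plates for 48 hours, and percent growth was recorded.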 A number with no mark means an inactive call. Active and inactive are the calls of the source. How the source made its calls: active means growth percent below 10; inactive means the rest.

With `CC1(C)CC(=O)c2c(nc3ccc(Cl)cc3c2-c2ccccc2)C1`, the growth in the test with SR leukemia was 69.5%; in the test on RPMI-8226 leukemia, 27.5%; in the test on OVCAR-8 ovarian it was 94.6%; in the test with OVCAR-5 ovarian, 89.9%; in the test on OVCAR-4 ovarian, 98.8%; in the test on SK-OV-3 ovarian, 94.3%. The growth is 75.5% in the test on IGROV1 ovarian; 108% in the test with OVCAR-3 ovarian; 158% with HS 578T breast; 81.9% with NCI/ADR-RES ovarian; 85.7% in the test with T-47D breast; 85.8% with BT-549 breast. Also, the growth in the test on MDA-MB-435 melanoma was 84.5%; in the test on SW-620 colon, 159%; with MCF7 breast, 86.3%; with HCT-116 colon, 91%; in the test with KM12 colon, 94%.
Consider `CCN(CC)CCn1c(=N)n(CC(O)c2ccc(Cl)c(Cl)c2)c2ccccc21` (stereo not given), for which the growth in the test on SR leukemia was 26.4%; in the test with RPMI-8226 leukemia, 68.1%; with OVCAR-8 ovarian, 92.6%; with OVCAR-5 ovarian, 102%; with OVCAR-4 ovarian, 69%; with SK-OV-3 ovarian, 92.3%. Further, the growth with IGROV1 ovarian was 90.1%; with OVCAR-3 ovarian, 96.7%; in the test on HS 578T breast, 80.5%; in the test with NCI/ADR-RES ovarian, 88.6%; in the test with T-47D breast, 66.5%; with BT-549 breast it was 76.7%. In addition, the growth with MDA-MB-435 melanoma is 1.39% (active); in the test on SW-620 colon, 93.5%; in the test with MCF7 breast it was 90%; with HCT-116 colon it was 77.7%; with HCC-2998 colon, 74.5%; with KM12 colon, 84.4%.
As to `CC(=O)OC1Oc2ccccc2-c2oc(=O)c(-c3cc(=O)oc4cc(O)ccc34)cc21` (stereo not given), the growth is 3.66% (active) with SR leukemia; 46.7% in the test on RPMI-8226 leukemia; 89.1% in the test with OVCAR-8 ovarian; 75.8% in the test on OVCAR-5 ovarian; 77.2% with OVCAR-4 ovarian; 83.3% in the test on SK-OV-3 ovarian. For the same compound, the growth in the test with IGROV1 ovarian is 49.4%; in the test with OVCAR-3 ovarian, 63.8%; with HS 578T breast, 59.5%; with NCI/ADR-RES ovarian, 75.5%; with T-47D breast, -17.5% (active); in the test on BT-549 breast, 61.4%. In addition, the growth in the test on MDA-MB-435 melanoma was 86.8%; in the test with SW-620 colon, 92.2%; with MCF7 breast, 85.5%; in the test with HCT-116 colon it was 87.3%; in the test with KM12 colon it was 89.2%.
Take `Cc1ccc(C)c(S(=O)(=O)NC2c3ccccc3Oc3ccccc32)c1`: the growth with SR leukemia was 63%; with RPMI-8226 leukemia, 98.2%; in the test with OVCAR-8 ovarian, 90.6%; in the test with OVCAR-5 ovarian it was 103%; with OVCAR-4 ovarian it was 92.6%; with SK-OV-3 ovarian, 102%. Further, the growth in the test on IGROV1 ovarian is 96%; in the test on OVCAR-3 ovarian, 95.9%; with HS 578T breast it was 107%; in the test on NCI/ADR-RES ovarian, 88.5%; in the test with T-47D breast, 72.1%; with BT-549 breast it was 102%. Moreover, the growth is 107% in the test on MDA-MB-435 melanoma; 88.8% in the test with SW-620 colon; 90.8% with MCF7 breast; 91.8% in the test with HCT-116 colon; 102% in the test with KM12 colon.
As for `C(=C\c1nc2ccccc2s1)/c1ccc(N2CCOCC2)s1`, the growth in the test with SR leukemia was 26.3%; in the test with RPMI-8226 leukemia, 62.9%; with OVCAR-8 ovarian it was 97.6%; in the test with OVCAR-5 ovarian it was 112%; in the test with OVCAR-4 ovarian, 72.9%; in the test with SK-OV-3 ovarian it was 98.7%. Further, the growth with IGROV1 ovarian is 100%; in the test with OVCAR-3 ovarian, 85.8%; in the test with HS 578T breast it was 112%; with NCI/ADR-RES ovarian, 69.9%; in the test on T-47D breast it was 1.72% (active); in the test on BT-549 breast, 89.5%. Besides, the growth in the test with MDA-MB-435 melanoma is 64.9%; in the test on SW-620 colon, 101%; with MCF7 breast, 80.2%; in the test with HCT-116 colon it was 55.4%; with KM12 colon, 48.6%.
For `COc1cccc2c1C(=O)c1c(O)c3c(c(O)c1C2=O)C[C@@](O)(C(=O)COC(=O)c1ccccc1)C[C@@H]3OC1CC(N)C(O)C(C)O1` (stereo not given in full), the growth is -43.7% (active) in the test with SR leukemia; -66.4% (active) with RPMI-8226 leukemia; -77.3% (active) in the test with OVCAR-8 ovarian; -94.9% (active) in the test with OVCAR-5 ovarian; -87.9% (active) with OVCAR-4 ovarian; -72.8% (active) with SK-OV-3 ovarian. The growth with IGROV1 ovarian was -75.2% (active); with OVCAR-3 ovarian, -93.6% (active); in the test with HS 578T breast, -41.6% (active); in the test on NCI/ADR-RES ovarian it was 22.5%; with T-47D breast, -71.7% (active); in the test with BT-549 breast, -76.9% (active). The growth in the test with MDA-MB-435 melanoma was -97.7% (active); in the test with SW-620 colon, -81.9% (active); in the test with MCF7 breast, -66.2% (active); in the test on HCT-116 colon it was -75% (active); with HCC-2998 colon, -93% (active); in the test on KM12 colon it was -95.6% (active).
With `CCCCc1ccc(NC(=O)N(CCCl)N=O)cc1`, the growth in the test with SR leukemia is 30.9%; in the test with RPMI-8226 leukemia, 98.6%; in the test on OVCAR-8 ovarian it was 96.7%; in the test with OVCAR-5 ovarian it was 104%; in the test with OVCAR-4 ovarian, 108%; in the test with SK-OV-3 ovarian, 95.3%. In addition, the growth in the test on IGROV1 ovarian is 97.2%; in the test on OVCAR-3 ovarian, 105%; in the test on HS 578T breast, 111%; in the test with NCI/ADR-RES ovarian it was 115%; with T-47D breast it was 112%; in the test on BT-549 breast it was 85.4%. In addition, the growth with MDA-MB-435 melanoma is 92%; with SW-620 colon it was 93%; with MCF7 breast it was 92.7%; in the test with HCT-116 colon it was 97.1%; in the test with KM12 colon, 94.3%.
On to `Oc1[nH]c2ccccc2c1/C=c1/cc2c(c(-c3ccc(C(F)(F)F)cc3)n1)=Nc1ccccc1-2`, for which the growth with SR leukemia was 4.59% (active); in the test on RPMI-8226 leukemia, 12%; with OVCAR-8 ovarian, 63.5%; in the test with OVCAR-5 ovarian it was 70.5%; in the test with OVCAR-4 ovarian, 50.5%; in the test with SK-OV-3 ovarian it was 79%. The growth in the test on IGROV1 ovarian is 71.2%; in the test on OVCAR-3 ovarian, 20.2%; with HS 578T breast it was 74.8%; in the test on NCI/ADR-RES ovarian, 31.7%; in the test on T-47D breast, 37.5%; with BT-549 breast it was 82.7%. The growth is 4.17% (active) in the test with MDA-MB-435 melanoma; 41.8% in the test with SW-620 colon; 11.3% with MCF7 breast; 30% in the test on HCT-116 colon; 36.2% in the test with KM12 colon.
Take `CC(=O)OC1Oc2ccccc2-c2oc(=O)c(-c3ccc(F)cc3)cc21` (stereo not given): the growth in the test with SR leukemia is 65.3%; with RPMI-8226 leukemia, 90.8%; in the test on OVCAR-8 ovarian, 77.7%; in the test on OVCAR-5 ovarian it was 104%; in the test with OVCAR-4 ovarian, 88.6%; in the test on SK-OV-3 ovarian it was 92.6%. Moreover, the growth in the test on IGROV1 ovarian was 59.8%; with OVCAR-3 ovarian it was 110%; in the test on HS 578T breast, -26.6% (active); with NCI/ADR-RES ovarian, 96.4%; with T-47D breast, 77.2%; with BT-549 breast it was 80.6%. Besides, the growth in the test with MDA-MB-435 melanoma is 51.5%; in the test with SW-620 colon, 12.8%; with MCF7 breast, 63.2%; in the test on HCT-116 colon, 86.5%; in the test with KM12 colon, 89.9%.
